Several values for one entry are separate records, joined by “and”; a condition that tells them apart may be missing. Equal entries are not always repeated. Results filed as inconclusive are left out. A call without a number means that no potency is given here. The source holds several records for some structures; these can differ, active in one and inactive in another. Activity calls are given as the source filed them. Unless noted, calls come from the whole dose curve; as a rule, active = well fitted curve in the direction sought with a large enough effect in the repeat runs; inconclusive = weak or mixed curves; inactive = no such curve, though single readings can be large; an effect the other way counts as inactive or inconclusive.
How the values were obtained:
[1] = qHTS assay to identify small molecule agonists of the sonic hedgehog signaling (Shh) pathway (AID 1259368; calls by dose curve;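 note: NIH/3T3-derived 3T3Gli1-Luc cells carrying a stable Gli1-driven firefly luciferase reporter; series mostly up to about 92 µM; nearly all actives have a fitted effect of over 15% in size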)
How it was run: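 3T3Gli1-Luc (NIH/3T3 clone, stable Gli1-Luc); 4 hr pre-incubation, then cpd in DMSO 24 hr, 37 C/5% CO2; luciferase reagent 30 min RT; luminescence.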

[2] = qHTS assay to identify small molecule antagonists of the sonic hedgehog signaling (Shh) pathway (AID 1259369; calls by dose curve; note: nearly all actives have a fitted effect of over 45% in size; note: potency is the fitted concentration of half-maximal effect)
How it was run: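 3T3Gli1-Luc, conditioned-medium-stimulated, 24hr cpd, 37C/5% CO2; Gli1-driven firefly Luc luminescence after 30min RT with luciferase reagent. Cells plated 4hr before cpd.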

[3] = qHTS assay to identify small molecule agonists of the androgen receptor (AR) signaling pathway in the presence of an antagonist - cell viability counter screen (AID 1259379); note: nearly all actives have a fitted effect of over 25% in size; note: potency is the fitted concentration of half-maximal effect
How it was run: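 Cells: MDA-kb2 (MMTV-luc, AR and GR elements), 3,000/well, 5 hr settle. Added: nilutamide 3.0uM final, then compounds (15 conc.). Incubation: 16 hr, 37C, no CO2. Read-out: CellTiter-Fluor, 1 hr, fluorescence.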

[4] = qHTS assay to identify small molecule agonists of the estrogen receptor beta (ER-beta) signaling pathway - cell viability counter screen (AID 1259380); note: nearly all actives have a fitted effect of over 30% in size; note: potency is the fitted concentration of half-maximal effect
How it was run: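 HEK293T ER-beta-UAS-bla; 2% CS-FBS; 6 hr pre-plate, 16 hr cpd at 37C/5% CO2; LiveBLAzer read first, then CellTiter-Glo 30 min RT, luminescence.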

[5] = qHTS assay to identify small molecule antagonists of the estrogen receptor beta (ER-beta) signaling pathway - cell viability counter screen (AID 1259382); note: nearly all actives have a fitted effect of over 55% in size; note: potency is the fitted concentration of half-maximal effect
How it was run: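 Cells: ER-beta-UAS-bla HEK293T, 2,000/well, 2% CS-FBS, 6 hr settle. Cpd + E2 (1nM final), 16 hr, 37C/5% CO2. Bla FRET substrate 2 hr RT, then CellTiter-Glo 30 min RT, luminescence.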

[6] = molecular target: Estrogen receptor (Homo sapiens) (UniProt P03372); experiment: qHTS assay to identify small molecule agonists of the estrogen receptor alpha (ER-alpha) signaling pathway in the presence of an antagonist (AID 1259383; calls by dose curve; note: top concentration of the series differs between compounds; nearly all actives have a fitted effect of over 15% in size)
Sequence of Estrogen receptor (Homo sapiens) (P03372 whole entry, looked up): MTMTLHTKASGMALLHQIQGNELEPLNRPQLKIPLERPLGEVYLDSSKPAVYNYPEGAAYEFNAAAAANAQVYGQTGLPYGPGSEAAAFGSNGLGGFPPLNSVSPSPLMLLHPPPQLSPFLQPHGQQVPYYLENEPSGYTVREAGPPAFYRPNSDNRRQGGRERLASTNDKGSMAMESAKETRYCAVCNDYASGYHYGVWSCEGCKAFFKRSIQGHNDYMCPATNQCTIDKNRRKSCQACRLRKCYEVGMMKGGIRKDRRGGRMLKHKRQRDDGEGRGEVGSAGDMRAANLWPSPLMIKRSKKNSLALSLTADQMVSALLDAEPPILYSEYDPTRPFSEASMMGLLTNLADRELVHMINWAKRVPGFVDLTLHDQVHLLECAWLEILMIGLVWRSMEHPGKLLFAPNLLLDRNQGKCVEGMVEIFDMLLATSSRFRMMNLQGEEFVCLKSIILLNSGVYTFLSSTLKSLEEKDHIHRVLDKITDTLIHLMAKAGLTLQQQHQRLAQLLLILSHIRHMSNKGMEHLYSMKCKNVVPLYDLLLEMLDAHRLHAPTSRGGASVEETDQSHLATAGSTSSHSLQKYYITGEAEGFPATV
How it was run: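 VM7Luc4E2, endog. ER-alpha + 4×ERE-luc; charcoal-stripped FBS, phenol red-free, 5 d; 24hr plating; +10.0nM ICI-182,780 (final); cpds 15 conc, 22hr, 37C/5% CO2; ONE-Glo luminescence.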

[7] = qHTS assay to identify small molecule agonists or antagonists of the thyroid stimulating hormone receptor (TSHR) signaling pathway - wild type cell line counter screen (AID 1259384; calls by dose curve)
How it was run: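 Counter screen in untransfected Hek293: compounds (15-point titration, triplicate) plus phosphodiesterase inhibitor Ro20-1724 added after 18 h plating; 30 min RT. Intracellular cAMP via competitive d2/cryptate immunoassay, 1 h incubation.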

[8] = qHTS assay to identify small molecule agonists of the estrogen receptor alpha (ER-alpha) signaling pathway in the presence of an antagonist - cell viability counter screen (AID 1259386);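 note: cells exposed to compounds for 22 h at 37 °C before the viability read; nearly all actives have a fitted effect of over 30% in size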; note: potency is the fitted concentration of half-maximal effect
How it was run: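 VM7Luc4E2, stripped-serum pre-culture 5 d; 24hr plating; +ICI-182,780 10.0nM final; cpds 15 conc, 22hr, 37C/5% CO2; CellTiter-Fluor added at 21hr, fluorescence 1hr later.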

[9] = molecular target: Progesterone receptor (Homo sapiens) (UniProt P06401); experiment: qHTS assay to identify small molecule agonists of the progesterone receptor (PR) signaling pathway (AID 1346784; calls by dose curve; note: nearly all actives have a fitted effect of over 30% in size)
Sequence of Progesterone receptor (Homo sapiens) (P06401 whole entry, looked up): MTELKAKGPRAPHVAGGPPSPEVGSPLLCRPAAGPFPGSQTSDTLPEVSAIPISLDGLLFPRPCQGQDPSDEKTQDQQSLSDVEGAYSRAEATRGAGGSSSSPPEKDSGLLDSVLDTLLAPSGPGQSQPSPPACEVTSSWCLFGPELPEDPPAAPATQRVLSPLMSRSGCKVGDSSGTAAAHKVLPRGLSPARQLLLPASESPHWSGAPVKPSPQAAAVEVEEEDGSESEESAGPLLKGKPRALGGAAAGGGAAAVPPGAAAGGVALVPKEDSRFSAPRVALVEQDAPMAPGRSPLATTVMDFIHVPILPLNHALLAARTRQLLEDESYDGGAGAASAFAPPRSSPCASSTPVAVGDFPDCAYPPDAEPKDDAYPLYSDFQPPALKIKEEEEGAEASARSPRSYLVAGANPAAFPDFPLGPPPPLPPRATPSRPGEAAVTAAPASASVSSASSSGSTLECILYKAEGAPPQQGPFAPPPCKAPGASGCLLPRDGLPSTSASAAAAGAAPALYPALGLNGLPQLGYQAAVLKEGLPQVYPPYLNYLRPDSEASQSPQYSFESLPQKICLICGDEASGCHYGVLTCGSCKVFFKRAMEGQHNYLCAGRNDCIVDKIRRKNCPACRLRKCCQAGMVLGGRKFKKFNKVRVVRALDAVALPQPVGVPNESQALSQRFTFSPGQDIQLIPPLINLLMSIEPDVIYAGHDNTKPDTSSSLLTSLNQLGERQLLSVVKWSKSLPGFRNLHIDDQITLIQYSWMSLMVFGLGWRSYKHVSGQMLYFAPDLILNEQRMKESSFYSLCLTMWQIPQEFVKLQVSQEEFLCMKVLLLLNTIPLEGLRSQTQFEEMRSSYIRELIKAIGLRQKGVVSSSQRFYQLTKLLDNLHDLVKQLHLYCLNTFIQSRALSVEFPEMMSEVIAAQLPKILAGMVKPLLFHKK
How it was run: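 Using charcoal-stripped serum (2%) to limit endogenous steroids, PR-UAS-bla HEK 293T cells received compounds for 16 hr at 37C after 6 hr plating; beta-lactamase FRET fluorescence was recorded following 2 hr substrate loading at room temperature.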

[10] = molecular target: Progesterone receptor (Homo sapiens) (UniProt P06401); experiment: qHTS assay to identify small molecule antagonists of the progesterone receptor (PR) signaling pathway (AID 1346795; active = well fitted inhibition curve with a large enough effect in the signal ratio in the repeat runs, not every such curve was filed as active; the % refers to the signal ratio; note: potency is the fitted concentration of half-maximal effect)
How it was run: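 Inhibition of R5020-induced (1 nM final) beta-lactamase reporter signal in PR-UAS-bla HEK293T cells was scored by FRET fluorescence after overnight (16 hr) compound treatment.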

[11] = qHTS assay to identify small molecule antagonists of the progesterone receptor (PR) signaling pathway - cell viability counter screen (AID 1346798); note: nearly all actives have a fitted effect of over 50% in size; note: potency is the fitted concentration of half-maximal effect
How it was run: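 ATP content as viability readout: CellTiter-Glo luminescence, 30 min room temperature, in PR-UAS-bla HEK293T cells after 16 hr compound/R5020 treatment at 37C and 5% CO2.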

[12] = qHTS assay to identify small molecule agonists of the progesterone receptor (PR) signaling pathway - cell viability counter screen (AID 1346799; calls by dose curve; note: nearly all actives have a fitted effect of over 45% in size; note: potency is the fitted concentration of half-maximal effect)
How it was run: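 Cytotoxicity in PR-bla HEK293T cells: 16 h compound, 37C; CellTiter-Glo added post-FRET read; luminescence after 30 min RT.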

[13] = qHTS assay to identify small molecule antagonists of the TGF-beta/Smad signaling pathway - cell viability counter screen (AID 1346824); note: nearly all actives have a fitted effect of over 50% in size
How it was run: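 Cytotoxicity counter-screen run in the same wells as the beta-lactamase Smad reporter read: CellTiter-Glo luminescence after 30 min at room temperature. HEK 293T SBE-bla cells had 5 hr compound exposure at 37 C with TGF-beta1 (0.25 ng/mL stock).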

[14] = qHTS assay to identify small molecule agonists of the TGF-beta/Smad signaling pathway - cell viability counter screen (AID 1346829); note: top concentration of the series differs between compounds; nearly all actives have a fitted effect of over 45% in size
How it was run: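 After overnight seating at 37 C and 5% CO2, reporter cells got compounds for 5 hr and FRET substrate for 2 hr; cell viability then came from CellTiter-Glo luminescence.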

[15] = qHTS assay to identify small molecule agonists of the TGF-beta/Smad signaling pathway (AID 1346859; active = well fitted activation curve with a large enough effect in the signal ratio in the repeat runs, not every such curve was filed as active; the % refers to the signal ratio; note: series mostly up to about 77 µM)
How it was run: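 Stable Smad binding element-beta-lactamase HEK 293T cells; 5 hr compound exposure at 37 C under 5% CO2; 2 hr room-temperature substrate step; fluorescence excited at 405 nm, collected at 460 nm and 530 nm.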

[16] = molecular target: Thyrotropin-releasing hormone receptor (Homo sapiens) (UniProt P34981); experiment: qHTS assay to identify small molecule antagonists of the thyrotropin-releasing hormone receptor (TRHR) signaling pathway (AID 1346877; active = well fitted inhibition curve with a large enough effect in the repeat runs, not every such curve was filed as active; note: series mostly up to about 51 µM)
Sequence of Thyrotropin-releasing hormone receptor (Homo sapiens) (P34981 whole entry, looked up): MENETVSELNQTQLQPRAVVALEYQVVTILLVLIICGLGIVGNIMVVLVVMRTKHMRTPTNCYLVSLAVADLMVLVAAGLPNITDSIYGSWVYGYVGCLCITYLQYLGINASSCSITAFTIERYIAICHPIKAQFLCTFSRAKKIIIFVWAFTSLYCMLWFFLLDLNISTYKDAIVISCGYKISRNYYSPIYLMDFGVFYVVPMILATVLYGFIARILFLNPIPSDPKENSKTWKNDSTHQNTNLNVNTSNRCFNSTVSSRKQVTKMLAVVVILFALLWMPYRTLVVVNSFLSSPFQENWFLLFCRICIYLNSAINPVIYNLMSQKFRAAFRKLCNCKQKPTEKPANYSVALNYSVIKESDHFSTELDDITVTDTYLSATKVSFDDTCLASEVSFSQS
How it was run: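 Intracellular calcium fluorescence, read kinetically every second over 3 min, reports TRH-evoked signalling in HEK293 cells carrying TRHR. Test compounds were added 5 min ahead of a 1 nM TRH challenge.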

[17] = molecular target: Thyrotropin receptor (Homo sapiens) (UniProt P16473); experiment: qHTS assay to identify small molecule antagonists of the thyroid stimulating hormone receptor (TSHR) signaling pathway (AID 1259385; calls by dose curve; note: nearly all actives have a fitted effect of over 20% in size)
Sequence of Thyrotropin receptor (Homo sapiens) (P16473 whole entry, looked up): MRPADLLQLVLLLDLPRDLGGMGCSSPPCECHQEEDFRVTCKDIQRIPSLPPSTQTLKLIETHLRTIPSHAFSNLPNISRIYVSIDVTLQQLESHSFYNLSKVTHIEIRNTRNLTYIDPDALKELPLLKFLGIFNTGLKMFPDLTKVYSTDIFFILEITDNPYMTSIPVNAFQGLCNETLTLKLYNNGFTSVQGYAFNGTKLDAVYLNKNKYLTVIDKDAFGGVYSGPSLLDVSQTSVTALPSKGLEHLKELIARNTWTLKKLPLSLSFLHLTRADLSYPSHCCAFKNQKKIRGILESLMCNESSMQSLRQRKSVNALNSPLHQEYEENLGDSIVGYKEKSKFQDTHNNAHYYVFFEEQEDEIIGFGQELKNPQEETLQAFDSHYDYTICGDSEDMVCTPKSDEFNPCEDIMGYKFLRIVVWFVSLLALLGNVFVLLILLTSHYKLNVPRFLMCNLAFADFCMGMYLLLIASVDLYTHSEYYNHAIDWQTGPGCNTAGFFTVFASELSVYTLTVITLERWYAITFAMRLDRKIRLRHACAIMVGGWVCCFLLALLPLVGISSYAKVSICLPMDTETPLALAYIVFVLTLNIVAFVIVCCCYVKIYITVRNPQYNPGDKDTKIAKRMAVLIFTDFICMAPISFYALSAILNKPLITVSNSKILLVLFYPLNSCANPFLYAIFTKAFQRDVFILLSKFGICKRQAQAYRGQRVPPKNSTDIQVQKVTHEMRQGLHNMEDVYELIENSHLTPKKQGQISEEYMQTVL
How it was run: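 Antagonist mode: compound-treated TSHR-expressing HEK293 cells were stimulated with 1.5 ng/mL TSH (final) in presence of Ro20-1724 for 30 min at RT. HTRF cAMP detection after 1 h; each compound tested at 15 concentrations, triplicate.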

[18] = molecular target: Androgen receptor (Homo sapiens) (UniProt P10275); experiment: qHTS assay to identify small molecule agonists of the androgen receptor (AR) signaling pathway in the presence of an antagonist (AID 1259381; calls by dose curve; note: nearly all actives have a fitted effect of over 15% in size)
Sequence of Androgen receptor (Homo sapiens) (P10275 whole entry, looked up): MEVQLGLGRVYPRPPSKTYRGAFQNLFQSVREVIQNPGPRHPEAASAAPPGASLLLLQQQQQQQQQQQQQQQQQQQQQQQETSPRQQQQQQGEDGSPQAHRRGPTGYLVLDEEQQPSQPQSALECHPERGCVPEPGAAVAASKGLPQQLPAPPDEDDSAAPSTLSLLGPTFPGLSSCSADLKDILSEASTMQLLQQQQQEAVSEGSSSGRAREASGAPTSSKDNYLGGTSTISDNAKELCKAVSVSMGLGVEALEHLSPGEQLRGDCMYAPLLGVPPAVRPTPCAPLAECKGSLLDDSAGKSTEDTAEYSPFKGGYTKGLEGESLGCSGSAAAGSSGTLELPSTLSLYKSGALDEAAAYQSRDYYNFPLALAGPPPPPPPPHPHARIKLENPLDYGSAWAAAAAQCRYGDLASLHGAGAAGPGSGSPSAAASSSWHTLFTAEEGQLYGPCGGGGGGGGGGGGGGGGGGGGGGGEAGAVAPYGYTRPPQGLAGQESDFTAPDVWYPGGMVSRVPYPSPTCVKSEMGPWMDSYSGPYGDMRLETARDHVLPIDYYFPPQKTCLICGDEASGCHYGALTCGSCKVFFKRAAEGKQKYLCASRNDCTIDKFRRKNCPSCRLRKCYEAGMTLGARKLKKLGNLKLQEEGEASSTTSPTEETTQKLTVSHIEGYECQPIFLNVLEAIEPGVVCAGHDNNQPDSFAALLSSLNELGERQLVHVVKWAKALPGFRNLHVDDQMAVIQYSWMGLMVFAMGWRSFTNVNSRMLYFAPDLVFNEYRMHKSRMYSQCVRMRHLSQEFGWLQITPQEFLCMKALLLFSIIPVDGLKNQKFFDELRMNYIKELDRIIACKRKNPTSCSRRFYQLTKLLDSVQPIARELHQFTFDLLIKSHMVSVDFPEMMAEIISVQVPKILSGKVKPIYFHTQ
How it was run: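 MDA-kb2 cells, 3,000/well, rested 5hr at 37C/0% CO2 → nilutamide 3.0uM final or buffer → compounds, 15 conc. → 16hr at 37C → ONE-Glo, 30min RT → luminescence.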

SMILES | outcome [1] | Potency [2] | Potency [3] | Potency [4] | Potency [5] | Potency [6] | Potency [7] | Potency [8] | Potency [9] | Potency [10] | Potency [11] | Potency [12] | Potency [13] | Potency [14] | outcome [15] | Potency [16] | Potency [17] | Potency [18]
Cc1ncc([N+](=O)[O-])n1CCO | inactive | inactive | inactive | inactive | inactive | inactive | inactive | inactive | inactive | inactive | inactive | inactive | inactive | inactive | inactive | inactive | – | –
CN1CCc2cccc3c2[C@H]1Cc1ccc(O)c(O)c1-3 | inactive | 2.87 µM (active) and 18.8 µM (active) | 55 µM (active) and 22.8 µM (active) and 26.6 µM (active) | 55 µM (active) and 20.4 µM (active) | 30.9 µM (active) and 20.4 µM (active) and inactive | inactive | inactive | 49.1 µM (active) and 22.8 µM (active) and 26.6 µM (active) | inactive | – | inactive | – | inactive | inactive | inactive | inactive | – | –
O=C1c2c(O)cccc2Cc2cccc(O)c21 | inactive | inactive | inactive | inactive | inactive | – | inactive | inactive | inactive | inactive | inactive | inactive | inactive | inactive | inactive | – | inactive | –
CCCCCCc1ccc(O)cc1O | inactive | 43.4 µM (active) | inactive | 48.7 µM (active) and 48.6 µM (active) | 48.7 µM (active) and inactive | – | inactive | inactive | inactive | 27.4 µM (active) and 27.3 µM (active) and 23.7 µM (active) | – | – | inactive | inactive | inactive | inactive | – | inactive
CCN(Cc1c(F)cccc1Cl)c1c([N+](=O)[O-])cc(C(F)(F)F)cc1[N+](=O)[O-] | inactive | inactive | inactive | 30.6 µM (active) | 43.3 µM (active) | inactive | – | inactive | inactive | – | 21.7 µM (active) | 8.63 µM (active) | inactive | inactive | inactive | inactive | – | –
CCOC(N)=O | inactive | inactive | inactive | inactive | inactive | inactive | inactive | inactive | inactive | inactive | inactive | inactive | inactive | inactive | inactive | inactive | – | –
Cc1ncc([N+](=O)[O-])n1C | inactive | inactive | inactive | inactive | inactive | inactive | inactive | inactive | inactive | inactive | inactive | inactive | inactive | inactive | inactive | inactive | – | –
C=CCc1ccc(O)c(OC)c1 | inactive | inactive | inactive | inactive | inactive | inactive | inactive | inactive | inactive | inactive | inactive | inactive | inactive | inactive | inactive | inactive | inactive | –
CN1[C@@H]2CC(OC(=O)[C@H](CO)c3ccccc3)C[C@H]1[C@@H]1O[C@@H]12 (stereo not given in full) | inactive | inactive | inactive | inactive | inactive | inactive | inactive | inactive | inactive | inactive | inactive | inactive | inactive | inactive | inactive | – | – | –
CC12CCC(CC1)C(C)(C)O2 | inactive | inactive | inactive | inactive | inactive | inactive | inactive | inactive | inactive | inactive | inactive | inactive | inactive | inactive | inactive | inactive | – | –
CN(N=O)C(=O)N[C@@H]1[C@@H](O)[C@H](O)[C@@H](CO)O[C@@H]1O | inactive | inactive | inactive | inactive | inactive | inactive | inactive | inactive | inactive | inactive | inactive | inactive | inactive | inactive | inactive | inactive | – | –
CC1(C)S[C@@H]2[C@H](NC(=O)[C@H](N)c3ccccc3)C(=O)N2[C@H]1C(=O)O | inactive | inactive | inactive | inactive | inactive | – | inactive | inactive | inactive | inactive | inactive | inactive | inactive | inactive | inactive | – | inactive | –
CS(=O)(=O)OCCCCOS(C)(=O)=O | inactive | inactive | inactive | inactive | inactive | inactive | inactive | inactive | inactive | inactive | inactive | inactive | inactive | inactive | inactive | inactive | – | –

Source: PubChem BioAssay (Tox21)
